Source: PubChem BioAssay AID1508637 (National Center for Advancing Translational Sciences (NCATS), 2021)
Inconclusive results are not listed. Calls of active or inactive are those of the source. Calls come from the whole dose curve; as a rule, active = well fitted inhibition curve with a large enough effect; inconclusive = small, poorly fitted or top-dose-only effect; inactive = flat fitted curve, though single readings scatter. Starred links: 1 amine or outer side, 2 acyl side, 3 side chain; linkers in the order of their positions; H or OH if unused. Positions of bridges follow the written chain, without caps; N, C: chain ends. Non-standard residues stand in square brackets, D forms with d. Residues, ends and D or L forms follow the SMILES beside them. Chains are numbered I, II in the order given. ξ: configuration not given here. *: point of attachment. Actinocin(9to1) = Cc1c2oc3c(C)ccc(C(=O)[*:1])c3nc-2c(C(=O)[*:2])c(N)c1=O; ξNMeV = CNC(C(=O)O)C(C)C; Cbz = O=C(OCc1ccccc1)*; Nva = CCC[CH](N)C(=O)O; ξV = CC(C)C(N)C(=O)O; Sar = CNCC(=O)O

experiment: qHTS for characterization and localization of zebrafish homologs of the human ABCB1 multidrug transporter: empty vector transfected cells; conditions: empty vector transfected control cells, CellTiter-Glo luminescence viability, 72 h; series mostly up to 46.1 µM
From the text: The zebrafish has emerged as a potential model to study the blood-brain barrier (BBB) given its similarities with mammalian systems. However, little information has been available with regard to homologous ATP-binding cassette transporters expressed at the zebrafish BBB. Two transporters that are highly expressed at the human BBB are P-glycoprotein (P-gp, encoded by the ABCB1 gene) and ABCG2 (encoded by the ABCG2 gene). In this study, we focus on characterization of P-gp homologs in the zebrafish, which has two genes that are homologous to human ABCB1 - abcb4 and abcb5. We generated stably-transfected cell lines to determine their substrate specificities. […] Zebrafish abcb4 also colocalized with claudin 5 expression in brain endothelial cells.
A high-throughput screen was performed as previously described on empty vector transfected cells, P-gp-overexpressing MDR-19 cells and cells transfected with full-length zebrafish abcb4 (ZF Abcb4) or abcb5 (ZF Abcb5). Briefly, cells were plated into 1536-well plates at a density of 500 cells/well in 5 uL media. P-gp substrate compounds (approximately 90) selected from our previous study were then added at varying concentrations using a 1536-head pin tool (Kalypsis, San Diego, CA) and plates were incubated at 37C in 5% CO2 for 72 h. CellTiter-Glo reagent (Promega) was dispensed into the wells, incubated for 5 min and luminescence was read on a ViewLux instrument (Perkin-Elmer).
Cytotoxic compounds were defined as those that yielded a curve class of -1.1, -1.2, -2.1, -2.2, -2.3, or -2.4, a maximum response of >50% and an AC50 of < 10 uM. All compounds from screening analysis were tested in Vector (empty vector control), MDR-19 (P-gp overexpressing), zebrafish abcb4 (ZF Abcb4) and abcb5 (ZF Abcb5) expression cell lines.
1. Tobie D Lee, Olivia W Lee, Kyle R Brimacombe, Lu Chen, Rajarshi Guha, Sabrina Lusvarghi, Bethilehem G Tebase, Carleen Klumpp-Thomas, Robert W Robey, Suresh V Ambudkar, Min Shen, Michael M Gottesman, Matthew D Hall. A High-Throughput Screen of a Library of Therapeutics Identifies Cytotoxic Substrates of P-glycoprotein. Mol Pharmacol. 2019, Nov;96(5):629-640.

Question: With CCC(C)C(=O)OC1CC(O)C23C4OCC5(C(O)CC2C1(C)C(O)O4)C3C(=O)C(O)C1(C)C(O)(c2ccoc2)CC2OC251 (stereo not given) as the compound, how does the Potency read?
Answer: 1100 nM (active)

Question: With COCCn1c2c([n+](Cc3cnccn3)c1C)C(=O)c1ccccc1C2=O as the compound, how does the Potency read?
Answer: 16.6 nM (active)

Question: For NC(=O)Nc1cc(-c2cccc(F)c2)sc1C(=O)N[C@H]1CCCNC1, which Potency is on record?
Answer: 590 nM (active)

Question: For CN(C)CCN(C)C(=O)c1ccc(NC(=O)Nc2ccc(-c3nc(N4CCOCC4)c4ccn(CC(F)(F)F)c4n3)cc2)cc1, which Potency is on record?
Answer: 264 nM (active)

Question: For CC(C)(C)c1cnc(CSc2cnc(NC(=O)C3CCNCC3)s2)o1, which Potency is on record?
Answer: 1080 nM (active)

Question: With CC(C)C[C@H](NC(=O)[C@@H](NC(=O)c1cccc(-c2ccccc2)n1)[C@@H](C)O)B(O)O as the compound, how does the Potency read?
Answer: 74.3 nM (active)

Question: For Cc1cc(Nc2cc(N3CCN(C)CC3)nc(Sc3ccc(NC(=O)C4CC4)cc3)n2)n[nH]1, which Potency is on record?
Answer: 6620 nM (active)

Question: With C[C@@H]1O[C@@H](O[C@H]2[C@@H](OC(=O)[C@]34CCC(C)(C)CC3C3=CCC5[C@@]6(C)C[C@H](O)[C@H](O[C@@H]7O[C@H](CO)[C@@H](O)[C@H](O)[C@H]7O[C@@H]7OC[C@@H](O)[C@H](O)[C@H]7O)[C@@](C)(C(=O)O)C6CC[C@@]5(C)[C@]3(C)CC4)OC[C@H](O)[C@@H]2O)[C@H](O)[C@H](O)[C@H]1O[C@@H]1OC[C@@H](O)[C@H](O)[C@H]1O (stereo not given in full) as the compound, how does the Potency read?
Answer: 1980 nM (active)

Question: For Oc1ccc(-c2ccc(-c3cc(Nc4cccc(CNC5CC5)c4)n[nH]3)cc2)c(O)c1, which Potency is on record?
Answer: 2960 nM (active)

Question: For Cc1c2oc3c(C)ccc(C(=O)N[C@@H]4C(=O)NC(C(C)C)C(=O)N5CCC[C@H]5C(=O)N(C)CC(=O)N(C)C(C(C)C)C(=O)O[C@@H]4C)c3nc-2c(C(=O)N[C@@H]2C(=O)NC(C(C)C)C(=O)N3CCC[C@H]3C(=O)N(C)CC(=O)N(C)C(C(C)C)C(=O)O[C@@H]2C)c(N)c1=O (stereo not given in full) (I: T[ξV]P[Sar][ξNMeV] / II: T[ξV]P[Sar][ξNMeV]; ester I:1-I:C, II:1-II:C; linker I:N-II:N via Actinocin(9to1)), which Potency is on record?
Answer: 7.4 nM (active)

Question: For Cc1nc(Nc2n[nH]c3c2CN(C(=O)N[C@H](CN(C)C)c2ccccc2)C3(C)C)c2sccc2n1, which Potency is on record?
Answer: 41.8 nM (active)

Question: Which Potency does the source give for CCc1c(O)cc(O)c(C(=O)c2ccc(OCCN3CCOCC3)c(OC)c2)c1CC(=O)N(CCOC)CCOC here?
Answer: 743 nM (active)

Question: Which Potency does the source give for CN(C)C1CCN(C(=O)c2ccc(NC(=O)Nc3nc(N4CCOCC4)nc(N4CCOCC4)n3)cc2)CC1 here?
Answer: 469 nM (active)

Question: Which Potency does the source give for Cc1ccc(-c2ncn(-c3ccc(Nc4nccc(-c5cccc(N6CCOCC6)c5)n4)cc3)n2)cn1 here?
Answer: 3320 nM (active)

Question: For CN(C)c1ccc(C(=C2C=CC(=[N+](C)C)C=C2)c2ccc(N(C)C)cc2)cc1, which Potency is on record?
Answer: 590 nM (active)

Question: Which Potency does the source give for COC[C@H](NC(=O)c1cnc(C)s1)C(=O)N[C@@H](COC)C(=O)N[C@@H](Cc1ccccc1)C(=O)[C@@]1(C)CO1 here?
Answer: 166 nM (active)

Question: With CN(C)C/C=C/C(=O)Nc1cccc(C(=O)Nc2ccc(Nc3nccc(-c4cccnc4)n3)cc2)c1 as the compound, how does the Potency read?
Answer: 18700 nM (active)

Question: For N=C(N)c1ccc(OCCCCCOc2ccc(C(=N)N)cc2)cc1, which Potency is on record?
Answer: 2640 nM (active)

Question: For C[C@@H](Oc1cc(-n2cnc3ccc(CN4CCN(C)CC4)cc32)sc1C(N)=O)c1ccccc1C(F)(F)F, which Potency is on record?
Answer: 37.2 nM (active)

Question: Which Potency does the source give for CC1(C)CC[C@]2(C(=O)OC3OC(CO)C(O)C(O)C3O)CC[C@]3(C)C(=CCC4[C@@]5(C)CC[C@H](OC6OC(C(=O)O)C(O)C(O)C6O)C(CO)(CO)C5CC[C@]43C)[C@@H]2C1 (stereo not given in full) here?
Answer: 2230 nM (active)

Question: For Cn1cc(-c2[nH]c3cc(NC(=O)[C@H](N)C4CCCCC4)cc4c3c2C=NNC4=O)cn1, which Potency is on record?
Answer: 418 nM (active)

Question: For Cc1cc(N)c2ccccc2[n+]1CCCCCCCCCC[n+]1c(C)cc(N)c2ccccc21, which Potency is on record?
Answer: 5900 nM (active)

Question: With COc1cc2ncn(-c3cc(OCc4ccccc4C(F)(F)F)c(C(N)=O)s3)c2cc1OC as the compound, how does the Potency read?
Answer: 1910 nM (active)

Question: For C[C@@]12O[C@@H](C[C@]1(O)CO)n1c3ccccc3c3c4c(c5c6ccccc6n2c5c31)CNC4=O, which Potency is on record?
Answer: 2640 nM (active)

Question: Which Potency does the source give for Cc1ccc(C(=O)N(CCCN)C(c2nc3cc(Cl)ccc3c(=O)n2Cc2ccccc2)C(C)C)cc1 (stereo not given) here?
Answer: 1180 nM (active)

Question: Which Potency does the source give for COc1cccc2c1C(=O)c1c(O)c3c(c(O)c1C2=O)C[C@@](O)(C(=O)CO)C[C@H]3O[C@H]1C[C@H](N)[C@@H](O)[C@H](C)O1 here?
Answer: 105 nM (active)

Question: With CC[C@@H]1C(=O)N(C)c2cnc(Nc3ccc(C(=O)NC4CCN(C)CC4)cc3OC)nc2N1C1CCCC1 as the compound, how does the Potency read?
Answer: 46.9 nM (active)

Question: With CC(NCc1ccc2c(c1)nc(NC(=O)c1ccc(-c3cn[nH]c3)s1)n2CC(C)(C)O)C(C)(C)C (stereo not given) as the compound, how does the Potency read?
Answer: 332 nM (active)

Question: Which Potency does the source give for CC(=O)O[C@@H]1C[C@H](O)[C@@]23CO[C@@H](O)C1(C)[C@@H]2C[C@@H](O)[C@]1(C)[C@@H]3C(=O)[C@H](OC(C)=O)[C@@]2(C)[C@H](c3ccoc3)C[C@H]3O[C@]321 here?
Answer: 93.5 nM (active)

Question: With CCS(=O)(=O)c1cccc(-c2cc(C(=O)NC3CCN(C)CC3)c(C)c3[nH]c4ncc(C)cc4c23)c1 as the compound, how does the Potency read?
Answer: 2350 nM (active)

Question: With CN(c1ncccc1CNc1nc(Nc2ccc3c(c2)CC(=O)N3)ncc1C(F)(F)F)S(C)(=O)=O as the compound, how does the Potency read?
Answer: 4180 nM (active)

Question: Which Potency does the source give for CO[C@H]1/C=C/C=C/C=C/C[C@H](OC(=O)[C@@H](C)NC(=O)C2CCCCC2)[C@H](C)[C@@H](O)/C(C)=C/CCc2cc(O)cc(c2)NC(=O)C1 here?
Answer: 277 nM (active)

Question: With NC(=O)Nc1cc(-c2ccc(CN3CCOCC3)c(F)c2)sc1C(=O)N[C@H]1CCCNC1 as the compound, how does the Potency read?
Answer: 469 nM (active)

Question: Which Potency does the source give for CCN(CCCO)CCCOc1ccc2c(Nc3cc(CC(=O)Nc4cccc(F)c4)[nH]n3)ncnc2c1 here?
Answer: inactive

Question: With C=CCn1c(=O)c2cnc(Nc3ccc(N4CCN(C)CC4)cc3)nc2n1-c1cccc(C(C)(C)O)n1 as the compound, how does the Potency read?
Answer: 1180 nM (active)

Question: For CCCC(C=O)NC(=O)C(CC(C)C)NC(=O)C(CC(C)C)NC(=O)OCc1ccccc1 (stereo not drawn) (Cbz-Leu-Leu-[Nva]-aldehyde; configuration not given here), which Potency is on record?
Answer: 1480 nM (active)

Question: With CC[C@@H]1C(=O)N(C)c2cnc(Nc3ccc(C(=O)NC4CCC(N5CCN(CC6CC6)CC5)CC4)cc3OC)nc2N1C(C)C (stereo not given in full) as the compound, how does the Potency read?
Answer: 52.6 nM (active)

Question: With C/C=C1/NC(=O)C2CSSCCC=CC(CC(=O)NC(C(C)C)C(=O)N2)OC(=O)C(C(C)C)NC1=O (stereo not given) as the compound, how does the Potency read?
Answer: 52.6 nM (active)

Question: For CCN(CC)Cc1ccc(C(=O)N(CCc2ccccc2OC)[C@@H]2CCNC2)cc1, which Potency is on record?
Answer: inactive

Question: Which Potency does the source give for COc1ccc(CC2C(=O)NC(C)C(=O)N(C)C3Cc4ccc(cc4)Oc4cc(ccc4OC4OC(CO)C(O)C(O)C4O)CC(C(=O)NC(C)C(=O)NC(C)C(=O)N2C)N(C)C3=O)cc1 (stereo not given) here?
Answer: 88.8 nM (active)
